Data published in PubChem BioAssay (NCATS).
Results filed as inconclusive are left out. The source made the active and inactive calls. The call rests on the fitted dose curve; in most records, active means well fitted curve in either direction with a large enough effect (not every such curve was filed as active); inconclusive means small, poorly fitted or top-dose-only effect, or another doubt; inactive means flat fitted curve, though single readings scatter.

Test: Stat Signaling Pathway (AID 446);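 further: ME-180 cervical cancer cells given 40 pM IL-6 alongside compound; SIE-controlled beta-lactamase reporter measured as 460/530 nm FRET emission ratio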
Conditions: ME-180 SIE beta-lactamase reporter, IL-6 stimulated, 5 h; at 17.2 µM (top of the series) unless noted
Procedure, shortened: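 Reporter line: ME-180 cervical carcinoma, SIE-beta-lactamase. Treatment: compound with 40 pM IL-6, 5 hrs, 37 C, in low-serum OPTI-MEM with 10 mM HEPES pH 7.3. Detection: 460/530 nm fluorescence.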
On the % scale 0 is the no-effect control and ±100 the full control effect.

Row | Compound | activity, negative = inhibition
1 | NC(=S)c1ccc[n+]([C@@H]2O[C@@H](COP(=O)([O-])OP(=O)(O)OC[C@@H]3O[C@@H](n4cnc5c(N)ncnc54)[C@@H](OP(=O)(O)O)[C@H]3O)[C@@H](O)[C@H]2O)c1 | 1.28% [at 38 µM] (inactive)
2 | CC1(C)Cc2c(sc3nc4n(c(=N)c23)CCCCC4)CO1 | 3.32% (inactive)
3 | COCCCNc1nc(-c2ccncc2)nc2ccccc12 | -12.9% (inactive)
4 | COc1ccc(-c2oc3ncn4nc(COc5ccccc5)nc4c3c2-c2ccc(OC)cc2)cc1 | 4.11% (inactive)
5 | CCOC(=O)C1=C(C)NC(C)=C(C(=O)OC)[C@H]1c1cccc(Cl)c1Cl | -0.0099% [at 38 µM] (inactive)
6 | COc1ccc(N2CCN(C3CC(=O)NC3=O)CC2)cc1 (stereo not given) | 17.5% (inactive)
7 | N#CC1=C(N)N(c2ccccc2)C(c2ccccc2)C1(C#N)C#N (stereo not given) | -18.6% (inactive)
8 | Cn1c(OCc2cccnc2)nc2c1c(=O)n(Cc1ccc(Br)cc1)c(=O)n2C | -27.6% (inactive)
9 | COc1cccc(NC(=O)C2CC(=O)n3cnnc3S2)c1 (stereo not given) | -7.33% (inactive)
10 | CNC(=O)Nc1cccc(NC(=O)NC)n1 | 0.623% (inactive)
11 | Cc1nc(-c2cn[nH]c2)c2cc(C)oc2n1 | -3.87% (inactive)
12 | CCCCCCCCN[C@@H](C)[C@H](O)c1ccc(SC(C)C)cc1 | 7.39% (inactive)
13 | Cc1ccc(S(=O)(=O)/C(C#N)=C/c2c(N3CCN(C)CC3)nc3c(C)cccn3c2=O)cc1 | -7.22% (inactive)
14 | CC1(C)Cc2nc3sc4c(N(CCO)CCO)ncnc4c3cc2CO1 | -5.3% (inactive)
15 | CCc1cc(=O)oc2c(CN3CCN(C)CC3)c(O)c(Cl)cc12 | 2.51% (inactive)
16 | CC(C)c1nc2n[nH]c(N)c2c2c1CCC2 | -1.39% (inactive)
17 | NC(=O)/C(=C\c1ccncc1)c1cccc2ccccc12 | -3.8% [at 7.69 µM] (inactive)
18 | CC(NC(=O)NCCCn1ccnc1)(C(F)(F)F)C(F)(F)F | 5.85% (inactive)
19 | CC1(C)C2CCC1(C)C(NC(=O)CCN1CCCCC1)C2 (stereo not given) | 8.36% (inactive)
20 | C[C@H](CCC(=O)O)[C@H]1CC[C@@H]2[C@H]3CC[C@H]4C[C@@H](O)CC[C@@]4(C)[C@H]3CC[C@]21C | -1.14% (inactive)

Row | Compound | activity, negative = inhibition
21 | CCCc1nc(N2CCOCC2)c(C#N)c2c1CCCC2 | -12.3% (inactive)
22 | O=c1cc(-c2ccco2)nc(-c2cccs2)o1 | 8.1% (inactive)
23 | Cc1cccc(OCC(=O)N2CCC(N3CCCCCC3)CC2)c1 | 5.82% (inactive)
24 | Cc1cc(Cn2ccnc2)c(C)cc1Cn1ccnc1 | 2% (inactive)
25 | COc1cccc(-c2nc(NCCN3CCOCC3)c3ccccc3n2)c1O | 6.04% (inactive)
26 | Cn1c(N2CCOCC2)nc2c1c(=O)n(Cc1ccc(Cl)cc1)c(=O)n2C | 23.9% (inactive)
27 | S=c1[nH]nc(-c2ccccc2)n1Cc1ccccc1 | 6.25% (inactive)
28 | C=C1c2cc(OC)ccc2NC(=O)N1CC | 1.02% (inactive)
29 | C=CCNc1nnc(SC2CC(=O)N(c3ccc(OC)cc3)C2=O)s1 (stereo not given) | -1.82% (inactive)
30 | Cc1ccc(S(=O)(=O)N2CCN(c3nc(C)c4c(c3C#N)CC(C)(C)OC4)CC2)cc1 | 89.5% [activator] (active)
31 | O=C(CCN1C(=O)c2ccccc2C1=O)OCN1C(=O)c2ccccc2C1=O | -0.962% (inactive)
32 | N#Cc1c(NCCCO)nc(-c2ccccc2)c2c1CCCC2 | -5.59% (inactive)
33 | Oc1c(C=Nc2cccnc2)sc2ccccc12 | -3.68% (inactive)
34 | CCCCCSc1nc(N2CCOCC2)c2c(c1C#N)CC(C)(C)OC2 | 9.95% (inactive)
35 | CCC(=O)Nc1nc2ccccc2n1Cc1ccccc1C | 2.77% (inactive)
36 | N#CCSc1nc2sc3c(c2c(=O)n1C1CCCCC1)CCCC3 | 6.22% (inactive)
37 | COC(=O)CSC1=C(C#N)C(=O)NC2(CCCCC2)S1 | 3.53% (inactive)
38 | Cc1c(C(=O)O)sc(=S)n1-c1ccccc1 | 4.36% (inactive)
39 | C=CCOC(=O)C(C#N)c1nc2ccccc2nc1N1CCC(C(=O)OCC)CC1 (stereo not given) | -10.4% (inactive)
40 | Cc1cc(C(C)(C)CC(C)(C)C)ccc1OCCOCC[N+](C)(C)Cc1ccccc1 | 4.17% (inactive)
